Laboratory results as given in article PMC5540273 (PLoS ONE, 2017).

Each compound was assayed on TEC. Conditions: concentration: 1 μM, replicates: in singlicate; n = 1.
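Further: KINOMEscan kinase panel screen.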

| SMILES | %Inh |
| --- | --- |
| O=C(Nc1n[nH]c2cc(-c3ccsc3)ccc12)C1CC1 [SB-732932] | 32% |
| CC[C@@H]1CO[C@H](C(=O)Nc2ccccc2)CN1c1cc(-c2ccc3c(N)n[nH]c3c2)nc(NC)n1 [GSK2376236] | 0% |
| CNc1cc(-c2ccc3c(N)n[nH]c3c2)nc(N)n1 [GSK2224810] | 15% |
| COC(=O)C(NC(=O)NC1CCN(c2ccnc(Nc3ccc(F)cc3)n2)C1)c1ccccc1 (stereo not shown) [GSK1379712] | 11% |
| Cc1ccccc1Cn1ccn2c(=O)cc(N3CCOCC3)nc12 [GSK2269905] | 16% |
| Fc1ccc(-c2nn3cccc(F)c3c2-c2ccncc2)cc1 [GW475620] | 0% |
| COc1ccc(Nc2nccc(-c3ccc(NC(=O)c4cc5cc(F)ccc5[nH]4)cc3)n2)cc1 [GSK1229496] | 0% |
| COc1ccc(Nc2nccc(N3CCC(NC(=O)c4cc5ccccc5s4)C3)n2)cc1 (stereo not shown) [GSK1379738] | 12% |
| COc1ccc(-c2coc3ccc(-c4nnc(C)o4)cc23)cc1 | 0% |
| CNCc1ccc2nc(NC(=O)c3ccc(C(C)(C)C)cc3)cn2c1 | 2% |
| CS(=O)(=O)CCNCc1nc(-c2ccc3ncnc(Nc4ccc(OCc5ccccc5)c(Cl)c4)c3c2)cs1.Cl [GW582764] | 0% |
| Cl.Cl.Cl.N#Cc1ccc(CCNc2nccc(-c3cccc(CN4CCNCC4)c3)n2)cc1 [GSK2137462] | 0% |
| Cc1c(Cn2c3ccccc3n3c(=O)cc(N4CCOCC4)nc23)cccc1C(F)(F)F [GSK2306394] | 1% |
